The results in this text go back to PubChem BioAssay AID602245 (The Scripps Research Institute Molecular Screening Center, 2012).

Active and inactive are the calls of the source.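 Rule for the calls: active = compound that raised the calcium level needed for half-maximal fiber tension by more than 10% versus solvent alone; inactive = the rest.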

The nature of the assay: calcium desensitizers of cardiac fiber tension, late-stage follow-up, mechanism study for cardiac RTF inhibitor project, permeabilized porcine cardiac fibers, force transducer, powder samples (AID 602245). As to conditions: pig permeabilized cardiac fiber tension, pCa50 shift, at 10 µM; delta pCa50: measured here: shift in calcium sensitivity, stronger effect = lower value; fold change of Ca2+ KD: stronger effect = higher value; maximal force change: measured here: effect on maximal fiber force.

On to `NCCCCCCNS(=O)(=O)c1cccc2c(Cl)cccc12`, for which the delta pCa50 was -0.116, the fold change of Ca2+ KD was 1.31 (active) and the maximal force change was -4.5%.
